In PubChem BioAssay AID1159580 (chemical genetic matrix, 2015):
Values joined by “and” are separate entries in the source; they are usually repeats but may differ in a detail not shown here. Equal entries are not always repeated. About 2,000 (36%) of roughly 5,500 compounds were called active. Not shown: some 18% with an inconclusive outcome. Cut-off read from the data, not from the text of the source: active = normalized growth mostly below about 0.91 (no sharp cut-off); inconclusive = no clear call, values can overlap the other calls; inactive = mostly above about 0.92. This is one part of the list.

Assay: chemical genetic growth profiling, strain panel (AID 1159580);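 note: tested at 20 µM; growth read once vehicle control cultures reached saturation at 30 °C; 1 = growth at the plate median or of vehicle wells; lower values mean less growth of the strain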
Details: S. cerevisiae deletion strains, growth OD

Measured: normalized growth

COc1ccc2c(C)cc(=O)oc2c1
inactive: locus YAL013W, strain DEP1, hits give low values 1.02 | locus YAL021C, strain ccr4, hits give low values 0.979 | locus YAL026C, strain drs2, hits give low values 0.989 | locus YAL030W, strain snc1, hits give low values 1.02 | locus YBL061C, strain skt5, hits give low values 0.993 | locus YBR009C, strain hhf1, hits give low values 1.01 | locus YBR021W, strain FUR4, hits give low values 0.976 | locus YBR023C, strain chs3, hits give low values 0.989 | locus YBR171W, strain sec66, hits give low values 0.985 | locus YBR229C, strain ROT2, hits give low values 1.01 | locus YBR231C, strain swc5, hits give low values 0.987 | locus YBR279W, strain paf1, hits give low values 0.995 | locus YCL011C, strain gbp2, hits give low values 0.999 | locus YCL016C, strain dcc1, hits give low values 0.997 | locus YCL029C, strain bik1, hits give low values 1.03 | locus YCL061C, strain MRC1, hits give low values 0.995 | locus YCL069W, strain vba3, hits give low values 0.964 | locus YCR088W, strain abp1, hits give low values 0.979 | locus YDL005C, strain med2, hits give low values 0.974 | locus YDL035C, strain GPR1, hits give low values 1.02 | locus YDL040C, strain nat1, hits give low values 0.99 | locus YDL074C, strain BRE1, hits give low values 0.995 | locus YDL101C, strain DUN1, hits give low values 1.02 | locus YDL134C, strain PPH21, hits give low values 0.992 | locus YDL185W, strain tfp1, hits give low values 1.04 | locus YDL192W, strain arf1, hits give low values 1.02 | locus YDR001C, strain nth1, hits give low values 0.981 | locus YDR069C, strain doa4, hits give low values 1 | locus YDR101C, strain arx1, hits give low values 1.01 | locus YDR137W, strain rgp1, hits give low values 0.979 | locus YDR159W, strain sac3, hits give low values 0.995 | locus YDR162C, strain NBP2, hits give low values 1.03 | locus YDR195W, strain ref2 1.04 | locus YDR297W, strain sur2, hits give low values 1.01 | locus YDR318W, strain mcm21, hits give low values 1.02 | locus YDR334W, strain swr1, hits give low values 0.956 | locus YDR335W, strain msn5, hits give low values 0.981 | locus YDR388W, hits give low values 1.01 | locus YDR392W, strain spt3, hits give low values 0.978 | locus YDR502C, strain sam2, hits give low values 1.03 | locus YEL003W, strain gim4, hits give low values 0.982 | locus YEL037C, strain rad23, hits give low values 0.973 | locus YEL061C, strain CIN8 (second series), hits give low values 0.975 | locus YER015W, strain faa2, hits give low values 1 | locus YER016W, strain bim1, hits give low values 0.998 | locus YER110C, hits give low values 1.02 | locus YER111C, strain swi4, hits give low values 0.992 | locus YER155C, strain BEM2 (second series), hits give low values 0.976 | locus YER155C, strain BEM2, hits give low values 1.01 | locus YER167W, strain BCK2, hits give low values 1 | locus YFR010W, strain ubp6, hits give low values 0.966 | locus YGL078C, strain dbp3, hits give low values 1.03 | locus YGL086W, strain mad1, hits give low values 1 | locus YGL167C, strain pmr1, hits give low values 0.983 | locus YGL173C, strain kem1, hits give low values 0.983 | locus YGL227W, strain vid30, hits give low values 0.993 | locus YGL240W, strain doc1, hits give low values 0.99 | locus YGL248W, strain PDE1, hits give low values 1.02 | locus YGL253W, strain hxk2, hits give low values 0.994 | locus YGR078C, strain PAC10, hits give low values 1.01 | locus YGR135W, strain pre9, hits give low values 1.01 | locus YGR252W, strain gcn5, hits give low values 0.981 | locus YHR013C, strain ard1, hits give low values 0.956 | locus YHR027C, strain rpn1, hits give low values 1 | locus YHR030C, strain SLT2, hits give low values 1 and 0.963 | locus YHR079C, strain IRE1 (second series), hits give low values 1.02 | locus YHR079C, strain IRE1, hits give low values 0.98 | locus YHR094C, strain hxt1, hits give low values 1.03 | locus YHR129C, strain ARP1, hits give low values 1.01 | locus YHR142W, strain chs7, hits give low values 0.97 | locus YHR200W, strain rpn10, hits give low values 1.01 | locus YIL066C, strain RNR3, hits give low values 1.01 | locus YIL073C, strain SPO22, hits give low values 1.06 | locus YIL125W, strain kgd1, hits give low values 1.04 | locus YIR030C, strain dcg1, hits give low values 1.03 | locus YJL092W, strain hpr5, hits give low values 0.999 | locus YJL095W, strain BCK1 (second series), hits give low values 0.99 | locus YJL095W, strain BCK1, hits give low values 1.02 and 0.987 | locus YJL115W, strain asf1, hits give low values 0.976 | locus YJL129C, strain trk1, hits give low values 1.01 | locus YJL134W, strain LCB3, hits give low values 1 | locus YJL154C, strain vps35, hits give low values 0.97 | locus YJL164C, strain tpk1, hits give low values 0.983 | locus YJL166W, strain qcr8, hits give low values 0.968 | locus YJL168C, strain set2, hits give low values 1.03
